# VDR inh: Inhibitors of the vitamin D receptor (VDR): qHTS; Vitamin D3 receptor (Homo sapiens), P11473; Potency, µM, usual class: inhibitors; VDR-SRC2-3 peptide fluorescence polarization, 2 h; hit rate 0.93% among 400,000
#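 Fluorescence polarization assay measuring small-molecule disruption of VDR binding to the coregulator peptide SRC2-3. Compounds were pin-transferred (23 nl) into the reagent mix and incubated 2 h at room temperature before reading.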
# DT40 TDP1 no CPT: qHTS for Inhibitors of human tyrosyl-DNA phosphodiesterase 1 (TDP1): qHTS in cells in absence of CPT. DT40 Tdp1-/- hTDP1 cells, no CPT, ATP luminescence, 48 h. hit rate 15% among 420,000. AID 686978, 2013. Potency, µM (doses to about 46.2 µM), actives largely listed as inhibitors; also: nearly all actives have a fitted effect of over 55% in size
#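 DT40 Tdp1-/-;hTDP1 cells, no CPT (DMSO vehicle only), 400 cells/well; compounds pin-transferred; ≥48 hr, 37 °C; CellTiter-Glo 30 min RT dark, luminescence read.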
# DT40 TDP1 CPT: qHTS for Inhibitors of human tyrosyl-DNA phosphodiesterase 1 (TDP1): qHTS in cells in presence of CPT. chicken DT40 Tdp1-/-;hTDP1 cells + 20 nM CPT, ATP luminescence, 48 h. Potency, µM (series often up to 46.2 µM), most hits filed as inhibitors. hit rate 12% among 420,000; also: nearly all actives have a fitted effect of over 55% in size
#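 Chicken DT40 Tdp1-/- cells complemented with human TDP1, 400 cells/well, exposed to compounds plus 20 nM camptothecin for at least 48 h at 37 C; viability read as ATP content by CellTiter-Glo luminescence.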
# TDP1 inh: qHTS Assay for Inhibitors of Tyrosyl-DNA Phosphodiesterase (TDP1) | Tyrosyl-DNA phosphodiesterase 1 (Homo sapiens), Q9NUW8 | recombinant TDP1, AlphaScreen DNA substrate cleavage | Potency, µM (doses to about 130 µM), actives largely listed as inhibitors | hit rate 0.28% among 350,000 | AID 485290, 2010; also: nearly all actives have a fitted effect of over 40% in size
#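 Here, a 5' biotin and 3' phosphotyrosine-FITC DNA oligonucleotide reports Tdp1 activity: intact substrate bridges AlphaScreen beads, while cleavage leaves a 3' phosphate and drops signal. All incubations at room temperature.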
# PLK1 PBD inh: qHTS for Inhibitors of PLK1-PDB (polo-like kinase 1 - polo-box domain): Primary Screen. Plk1 PBD binding of FITC phosphopeptide, fluorescence polarization. Potency, µM, actives largely listed as inhibitors. hit rate 2.8% among 360,000; also: series mostly up to about 57 µM; nearly all actives have a fitted effect of over 65% in size
# KAT2A inh: qHTS Assay for Inhibitors of GCN5L2; AID 504327, 2011; Potency, µM (series often up to 58.9 µM), actives largely listed as inhibitors; Histone acetyltransferase KAT2A (Homo sapiens), Q92830; hit rate 0.21% among 390,000; GCN5L2 HAT assay, ThioGlo1 CoA-SH fluorescence
# Target sequence (Q92830 whole entry, looked up): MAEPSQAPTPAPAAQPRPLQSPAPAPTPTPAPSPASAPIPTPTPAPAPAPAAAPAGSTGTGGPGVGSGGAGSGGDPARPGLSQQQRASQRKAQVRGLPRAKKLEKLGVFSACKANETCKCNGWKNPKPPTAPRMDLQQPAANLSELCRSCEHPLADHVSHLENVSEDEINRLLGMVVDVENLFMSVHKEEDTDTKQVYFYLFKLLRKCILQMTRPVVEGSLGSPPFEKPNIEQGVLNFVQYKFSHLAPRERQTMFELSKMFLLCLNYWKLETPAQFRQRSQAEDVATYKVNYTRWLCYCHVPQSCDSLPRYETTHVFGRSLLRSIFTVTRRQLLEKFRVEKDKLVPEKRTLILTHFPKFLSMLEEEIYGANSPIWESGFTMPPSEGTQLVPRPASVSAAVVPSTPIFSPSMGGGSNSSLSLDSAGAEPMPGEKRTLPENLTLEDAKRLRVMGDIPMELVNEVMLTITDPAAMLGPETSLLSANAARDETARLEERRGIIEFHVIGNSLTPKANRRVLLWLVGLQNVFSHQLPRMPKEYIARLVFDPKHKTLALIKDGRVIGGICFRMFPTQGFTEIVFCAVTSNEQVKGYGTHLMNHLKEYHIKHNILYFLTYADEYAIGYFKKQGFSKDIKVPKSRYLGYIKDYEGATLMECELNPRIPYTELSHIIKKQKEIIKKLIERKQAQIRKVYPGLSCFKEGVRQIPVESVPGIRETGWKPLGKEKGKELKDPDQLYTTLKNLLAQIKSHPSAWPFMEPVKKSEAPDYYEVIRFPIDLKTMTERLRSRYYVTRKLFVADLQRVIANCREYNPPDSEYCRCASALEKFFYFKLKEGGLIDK
#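 ThioGlo1-coupled HAT assay: 20nM GCN5L2, 70uM acetyl-CoA, 75uM H3(1-25) peptide, pH 7.5. Fluorescence read at 340/540nm at start and after 20 min at room temperature.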
# A number is an active result; – = inactive; ? = inconclusive; · = no result shown; [ ] = another dose, or the depositor's remark. Rows were chosen to be rich in hits. Some 18% of all compounds tested hit in one or more screens of this group. Calls follow the shape of the dose curve; as a rule, active = well fitted curve in the direction sought with a large enough effect; inconclusive = small, poorly fitted or top-dose-only effect, or another doubt; inactive = no such curve, though single readings can be large; an effect the other way counts as inactive or inconclusive.
SMILES,VDR inh,DT40 TDP1 no CPT,DT40 TDP1 CPT,TDP1 inh,PLK1 PBD inh,KAT2A inh
O=C(Nc1ccc(F)c(Cl)c1)C1CCCN(c2cnccn2)C1 (centres undefined),–,?,?,–,–,–
Cc1cccc(C(=O)N2CCCC(N3CCN(c4ccccc4)CC3)C2)n1 (centres undefined),–,–,–,–,–,–
CCCCOc1ccc(C(=O)N(Cc2ccccc2)C2CCS(=O)(=O)C2)cc1 (centres undefined),–,?,?,–,–,–
Cc1csc(SC(C)c2nc3scc(-c4ccccc4)c3c(=O)[nH]2)n1 (centres undefined),–,20.6µM,?,–,–,–
Cc1ccc(-c2ccc(CN3C(C)C(=O)N(Cc4cn(CCC5OCCO5)nn4)CCS3(=O)=O)cc2)cc1 (centres undefined),·,?,16.4µM,·,–,·
c1coc(-c2ncc[nH]2)c1,–,–,–,–,–,–
CC1=CC(C)(C)NC(=S)N1c1cccc2cc(S(=O)(=O)O)ccc12,–,–,–,?,26.7µM,–
CCCCCC(CC(=O)NO)C(=O)NC(C(=O)N1CCCC1CO)C(C)C (centres undefined),–,1.8µM,2.6µM,·,–,–
Cc1ccc2nc(-c3ccco3)c(Nc3ccc4c(c3)OCCO4)n2c1,–,?,16µM,–,·,–
FC(F)(F)c1ccccc1-c1ccc2ncnc(NC3CC3)c2c1,?,20.6µM,23.1µM,·,·,–
CCOc1ccc(C(=O)NCC(c2ccc3c(c2)OCO3)N2CCN(C)CC2)cc1 (centres undefined),–,–,–,–,·,–
CC(=O)c1ccc(Nc2nc(C(N)CC(C)C)cs2)cc1 (centres undefined),·,16µM,?,·,–,·
CN(C)c1ncc2ncc(=O)n(Cc3cccs3)c2n1,–,21µM,?,·,·,–
S=C(Nc1ccc2nc(-c3ccccn3)c(-c3ccccn3)nc2c1)N1CCCCC1,–,–,–,–,?,–
Cc1ccc(NC(=O)CCCn2c(=O)c3cccn3c3ccccc32)c(C)c1,–,15µM,15µM,–,·,–
O=C(NCc1ccncc1)[C@@H]1CCCN1C(=O)[C@H]1CCCN1C(=O)c1c(F)cccc1F,·,–,–,·,–,·
CC1CN(C(=O)c2cc([N+](=O)[O-])cc([N+](=O)[O-])c2)CC(C)O1 (centres undefined),–,–,–,–,–,–
O=C(Nc1cccnc1)c1ccc(Cl)c(S(=O)(=O)N2CCc3ccccc32)c1,–,–,–,–,–,–
COc1ccc(CN2CCOc3ccc(CN4CCC(Oc5cccnc5)CC4)cc3C2)c(F)c1,·,21µM,?,·,·,·
CC1(C)C(=O)N(c2ccccc2Cl)C(=O)c2ccccc21,–,?,–,–,–,–
N#Cc1c(NC(=O)c2ccc([N+](=O)[O-])o2)sc2c1CCC2,–,10µM,18µM,–,–,–
COCCNC(=O)C1(C)CCN(C(=O)c2oc3ccccc3c2C)C1 (centres undefined),·,–,–,·,–,·
O=C(Nc1ccc(Cl)cc1)Nc1nnc(CSCc2ccccc2Cl)s1,–,11.6µM,16.4µM,–,–,–
Fc1ccc(-n2ncc3c(N4CCC(Cc5ccccc5)CC4)ncnc32)cc1,–,–,–,–,·,–
CC1(C)CC(=O)C2=C(C1)NCN(Cc1ccc3c(c1)OCO3)C2,–,?,?,–,26.7µM,–
SMILES,VDR inh,DT40 TDP1 no CPT,DT40 TDP1 CPT,TDP1 inh,PLK1 PBD inh,KAT2A inh
S=C(NCC1CCCO1)Nc1ccc(Nc2ccccc2)cc1 (centres undefined),–,?,?,–,?,–
Cn1cnc(S(=O)(=O)Nc2ccc(OC(F)(F)F)cc2)c1,–,–,–,–,–,–
O=[S+]([O-])(/C=C/c1nc(Nc2cc(F)cc(F)c2)c2ncn(CC(F)F)c2n1)c1ccccc1,·,·,·,–,·,·
CC(C)Cc1ccc(S(=O)(=O)N2CCC(c3ccncc3)CC2)cc1,–,7.31µM,9.2µM,–,·,–
CC(=O)c1nn(-c2cccc(Br)c2)cc1C(=O)c1ccc(C)cc1,–,–,?,–,–,–
COc1ccc(N2CCN(C(CNC(=O)c3c(F)cccc3F)c3ccc4c(c3)OCO4)CC2)cc1 (centres undefined),–,16µM,?,–,·,–
CC(C)CCNC(=O)/C=C/c1ccc(Br)cc1,–,?,–,–,–,–
NC(COCc1ccccc1)c1csc(Nc2ccccn2)n1 (centres undefined),·,?,25.9µM,·,–,·
COc1ccc([C@H]2C[C@H](O)[C@@H](n3cc(COC(=O)c4ccccc4)nn3)CN2CC2CCCCC2)cc1,·,23µM,23µM,·,–,·
FC(F)(F)c1ccccc1-c1ccc2nncn2c1,·,–,–,·,–,·
CCCc1[nH]nc2c1C1(CCN(C(=O)OCc3ccccc3)CC1)C(C#N)=C(N)O2,–,?,21µM,–,–,–
COc1cccc(/C=C2/Sc3ccc(C(=O)NCCN4CCCC4)cc3NC2=O)c1,–,?,16µM,–,–,–
O=C(Nc1ccc(Nc2ccccc2)cc1)c1ccco1,–,20.6µM,20.6µM,–,–,–
C/C(CCC(C)C)=N\Nc1cc(C)c2ccccc2n1,?,7.31µM,10.3µM,–,–,–
COCc1cc(=O)[nH]c(/N=C(\N)Nc2ccc(C)cc2C)n1,–,–,–,–,–,–
CCC(=O)N1c2ccc(S(=O)(=O)N3CCCCCC3)cc2CC1C (centres undefined),–,?,?,–,·,–
COc1ccc(NC(=O)c2cc3c(CO)cnc(C)c3oc2=Nc2cccc(C)c2)c(OC)c1,–,4.1µM,?,·,–,–
Cc1cc(C)c(S(=O)(=O)N2CCN(C(=O)CCn3nc(C)c(C)c3C)CC2)c(C)c1,–,15µM,–,–,–,–
Cc1cnc(C(=O)N2CCCC(N3CCN(c4ccccc4C)CC3)C2)cn1 (centres undefined),–,?,18µM,–,–,–
COCCNC(=O)CN(c1cc(C(F)(F)F)ccc1Cl)S(C)(=O)=O,–,–,–,–,–,–
COc1cccc(NC(=O)c2nn(-c3ccc(C)cc3)c(=O)n(C)c2=O)c1,–,15µM,?,–,·,–
CN(C)S(=O)(=O)c1cccc(NC(=O)CSc2nc3c(cc2C#N)C(=O)CC(C)(C)C3)c1,–,7.3µM,9.2µM,–,–,–
O=C(Nc1cccc(NC(=O)c2cccc(F)c2)n1)c1cccc(F)c1,–,21µM,?,·,–,–
C[C@H](NC(=O)N1CCc2nc(-c3ccccc3)c3c(c2C1)CO[C@@H](C)C3)c1ccccc1,·,·,·,–[21 µM],·,·
